Out of some 420,000 compounds screened, about 64,000 (15%) were called active. Inconclusive results (about 27%) are left out. Calls follow the shape of the dose curve; as a rule, active = well fitted inhibition curve with a large enough effect; inconclusive = small, poorly fitted or top-dose-only effect; inactive = flat fitted curve, though single readings scatter. The list is a sample of the results. Entries that show only a call come without a potency.
Test: qHTS for Inhibitors of human tyrosyl-DNA phosphodiesterase 1 (TDP1): qHTS in cells in absence of CPT; also: nearly all actives have a fitted effect of over 55% in size
Conditions: DT40 Tdp1-/- hTDP1 cells, no CPT, ATP luminescence, 48 h; activity change, negative = growth inhibition: at 46.2 µM (top of the series)
Summary of the method: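 Growth kinetics read by CellTiter-Glo luminescence after ≥48 hr at 37 °C. Cells: DT40 Tdp1-/- stably carrying human TDP1, 400 per well, compound exposure in the absence of CPT (DMSO vehicle).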
Potency is read from the fitted curve at half-maximal effect.

For CCOC(=O)c1cc2c(nc1NC(=S)Nc1ccccc1)CC(C)(CC)OC2 (stereo not given), which Potency is on record?
The Potency was “inactive”.

Which Potency does the source give for CS(=O)(=O)Nc1cccc(-c2cncnc2Nc2ccccc2)c1 here?
Its Potency is “inactive”.

For COc1ccc(CN(C)C(=O)c2cc(-c3ccc(C)cc3C)nc3ccccc23)c(OC)c1OC, which Potency is on record?
The Potency was 11.6 µM (active).

Which Potency does the source give for COc1ccc(-c2[nH]ncc2CN(C)Cc2c(C)n[nH]c2C)c(OC)c1 here?
Its Potency is “inactive”.

For CCc1nonc1NC(=O)c1oc2ccc(Cl)cc2c1C, which Potency is on record?
Its Potency is “inactive”.

For CC(C)C(=O)Nc1ccc2oc(=O)ccc2c1, which Potency is on record?
Its Potency is “inactive”.

With Cc1ccccc1NC(=O)c1ccccc1 as the compound, how does the Potency read?
The Potency was “inactive”.

With COC(=O)c1cccc(-n2[nH]nnc2=S)c1 as the compound, how does the Potency read?
The Potency was “inactive”.

For CC(=O)CCS(=O)(=O)c1ccc(C)c(C)c1, which Potency is on record?
Its Potency is 29.1 µM (active).

For CCCNC(=O)c1ccc(N2CCC3(CC2)CC(c2cccc(Br)c2)=NO3)c(NC(=O)c2ccco2)c1, which Potency is on record?
The Potency was 6.51 µM (active).

For COc1cc(=O)n2c(c1C(=O)N(C)Cc1nonc1C)CCN(C(=O)c1ccc(C)cc1C)CC2, which Potency is on record?
Its Potency is “inactive”.

For CCCCN1CC(COCc2ccccc2)OCCS1(=O)=O (stereo not given), which Potency is on record?
The Potency was “inactive”.

With O=C(CC1CCCCC1)NCc1ccc(F)cc1 as the compound, how does the Potency read?
The Potency was “inactive”.

For O=C(COc1cccc(Cl)c1)NCc1ccccc1, which Potency is on record?
The Potency was “inactive”.

With O=C(NCc1cccnc1)c1cnc2ccccc2n1 as the compound, how does the Potency read?
The Potency was “inactive”.

Which Potency does the source give for CC(C)NC(=O)Nc1cccc2c1O[C@@H](CN(C)S(=O)(=O)c1ccc(F)cc1)[C@@H](C)CN([C@H](C)CO)C2=O here?
Its Potency is “inactive”.

With CCOC(=O)c1cnc2c(C)cc(Cl)cc2c1NCCc1ccc(OC)c(OC)c1 as the compound, how does the Potency read?
Its Potency is “inactive”.

For CCC(=O)Nc1cc(C(F)(F)F)ccc1N1CCCC1, which Potency is on record?
Its Potency is “inactive”.

For CCOC(=O)c1cc(-c2ccccc2)n(-c2cccc(C(=O)Nc3cc(OC)cc(OC)c3)c2)c1C, which Potency is on record?
The Potency was “inactive”.

For Cc1cc(C(=O)OCC(=O)NCc2ccco2)c(C)n1-c1ccccc1, which Potency is on record?
Its Potency is 2.06 µM (active).

With O=C(O)CC12CC3CC(C1)CC(n1ncc(NCc4ccc(F)cc4)c(Cl)c1=O)(C3)C2 as the compound, how does the Potency read?
Its Potency is “inactive”.

With Cc1cc(OCc2cc(C(=O)NCc3cc(C(C)C)no3)no2)cc(C)c1Cl as the compound, how does the Potency read?
Its Potency is “inactive”.

Which Potency does the source give for OCC[C@H]1C[C@H](O)[C@@H](O)[C@]2(Cc3ccccc3CO2)O1 here?
The Potency was “inactive”.

Which Potency does the source give for Cc1c2cnn(CC(=O)NCc3ccccn3)c(=O)c2c(C)n1Cc1ccc(Cl)cc1 here?
Its Potency is “inactive”.

With CN1CCc2ccccc2C1Cc1ccccc1NC(=O)c1sc2ccccc2c1Cl (stereo not given) as the compound, how does the Potency read?
Its Potency is 6.51 µM (active).

For Nc1nc2c(Br)ccc(Br)c2cc1C(=O)NCCc1ccccc1, which Potency is on record?
The Potency was “inactive”.

Which Potency does the source give for Cc1ccc2occ(/C=N/NC(=O)c3ccccc3C)c(=O)c2c1 here?
Its Potency is 14.6 µM (active).

For COc1ccc(C2C(C(C)=O)=C(O)C(=O)N2CCc2c[nH]c3ccccc23)cc1 (stereo not given), which Potency is on record?
The Potency was “inactive”.

Which Potency does the source give for O=C(Cn1ncn2nc(-c3cccs3)cc2c1=O)NCc1cccc(Br)c1 here?
The Potency was “inactive”.

With Cc1cc(C(F)(F)F)nc(SCC(=O)Nc2nccs2)n1 as the compound, how does the Potency read?
The Potency was “inactive”.

For COc1cc2c(cc1OC)C(COc1ccc(F)cc1)N(C(=O)c1ccccc1F)CC2 (stereo not given), which Potency is on record?
The Potency was 16.4 µM (active).

Which Potency does the source give for O=S1(=O)CC(N2CCSCC2)CN1Cc1cn(Cc2cccc(Cl)c2)nn1 (stereo not given) here?
Its Potency is “inactive”.

With S=C1Nc2cc(Cl)ccc2Sc2ccccc21 as the compound, how does the Potency read?
The Potency was “inactive”.

For CCn1c(CNC(=O)c2ccco2)nnc1SCC(=O)Nc1cccc(F)c1, which Potency is on record?
The Potency was “inactive”.

With CCOc1cc(NC(=O)Nc2ccccc2)c(OCC)cc1NC(=O)CC as the compound, how does the Potency read?
Its Potency is “inactive”.

With CC1Oc2ccccc2N(Cc2cccnc2)C1=O (stereo not given) as the compound, how does the Potency read?
Its Potency is “inactive”.

For CCOC(=O)C1CCN(S(=O)(=O)c2ccc3c(c2)N(C(C)=O)CCO3)CC1, which Potency is on record?
Its Potency is “inactive”.

With COc1cccc(CNC(=O)CN2C(=O)CCc3cc(S(=O)(=O)N4CCOCC4)ccc32)c1 as the compound, how does the Potency read?
The Potency was “inactive”.

For COc1ccccc1-c1cc(C(=O)NCCCn2ccnc2)no1, which Potency is on record?
Its Potency is “inactive”.

Which Potency does the source give for O=C(CN1C(=O)NC2(CCCCCC2)C1=O)NCc1cccs1 here?
Its Potency is “inactive”.

For OCc1n[nH]c(CO)n1, which Potency is on record?
Its Potency is “inactive”.

Which Potency does the source give for COc1ccc(Cc2nnc(SCC(=O)c3cccc([N+](=O)[O-])c3)n2C)cc1 here?
Its Potency is “inactive”.

Which Potency does the source give for COc1cccc(-c2ccc(SCC(=O)N3CCN(c4ccccc4)CC3)nn2)c1 here?
The Potency was 16.4 µM (active).

With CCCC(=O)NC(C)C(c1cccs1)N1CCN(c2ccccc2)CC1 (stereo not given) as the compound, how does the Potency read?
The Potency was “inactive”.

Which Potency does the source give for CCc1nc2c(OCc3ccc(Cl)cc3Cl)cccn2c1N(C)C(=O)C(C)C here?
The Potency was 8.2 µM (active).

With O=S(=O)(NCc1ccc2c(c1)OCO2)c1cccc2nsnc12 as the compound, how does the Potency read?
The Potency was “inactive”.

For Cc1ccc(C(=O)NCC(=O)OCC(=O)Nc2cccc(S(=O)(=O)N3CCCC3)c2)cc1C, which Potency is on record?
The Potency was “inactive”.

Which Potency does the source give for Cc1ccc(NC(=O)C2CC(c3ccc(F)cc3)=NO2)cc1 (stereo not given) here?
Its Potency is “inactive”.

Which Potency does the source give for COC(=O)[C@H]1Cc2cnoc2C[C@]1(C)C(=O)O here?
Its Potency is “inactive”.

With CCOC(=O)N1CCN(Cc2oc(CO)cc(=O)c2O)CC1 as the compound, how does the Potency read?
The Potency was “inactive”.

With NC(=O)c1ccccc1N(Cc1ccccc1)S(=O)(=O)c1ccccc1 as the compound, how does the Potency read?
Its Potency is “inactive”.

With CCOc1ccc(N/C=C/C(=O)c2cc(OC)c(OC)c(OC)c2)cc1 as the compound, how does the Potency read?
The Potency was 6.51 µM (active).

With CS(=O)(=O)NCc1ccc(C(=O)NCc2ccccc2)cc1 as the compound, how does the Potency read?
The Potency was “inactive”.

With C[C@H](CO)N1C[C@H](C)[C@@H](CN(C)C(=O)c2cccc(F)c2)Oc2cc(-c3cncnc3)ccc2S1(=O)=O as the compound, how does the Potency read?
Its Potency is “inactive”.

For CC(=O)c1ccc(OCC(O)CN2CCN(S(=O)(=O)c3cccc(Br)c3)CC2)cc1 (stereo not given), which Potency is on record?
Its Potency is “inactive”.

With C/C=C(\C)C(=O)N1CC2(CC(c3cccc(NC(=O)CCCCC)c3)=NO2)C[C@@H]1C(N)=O (stereo not given in full) as the compound, how does the Potency read?
Its Potency is “inactive”.

For COc1ccc2c(c1)NC(=O)C2CC(=O)N1CCOc2c(cc(-c3cnc4ccccc4c3)cc2OC)C1 (stereo not given), which Potency is on record?
Its Potency is 18.4 µM (active).

For Fc1ccc(CNc2nc3ccccc3n3nnnc23)cc1, which Potency is on record?
The Potency was “inactive”.

For CCCCCCN1CCN(C2CN(Cc3cn(CCCCCC)nn3)S(=O)(=O)C2)CC1 (stereo not given), which Potency is on record?
Its Potency is 20.6 µM (active).

With O=C(c1cc2ccccc2o1)N1CCN(S(=O)(=O)c2ccc(Cl)s2)CC1 as the compound, how does the Potency read?
The Potency was 14.6 µM (active).

For COc1cccc(C(=O)n2ccc(-c3cccs3)n2)c1, which Potency is on record?
Its Potency is “inactive”.

Which Potency does the source give for Cc1ccccc1NC(=O)CCOc1ccccc1 here?
The Potency was “inactive”.

With O=C(O)CSCc1ccc(C(=O)O)o1 as the compound, how does the Potency read?
The Potency was “inactive”.

Which Potency does the source give for CC(OC(=O)c1cc2ccccc2o1)C(=O)Nc1ccc(N2CCOCC2)cc1 (stereo not given) here?
The Potency was “inactive”.

With Clc1cc(NC2CCCCC2)ncn1 as the compound, how does the Potency read?
The Potency was “inactive”.

For O=[N+]([O-])c1cc(C(F)(F)F)ccc1NN=C1CCCC1, which Potency is on record?
The Potency was “inactive”.

With COc1ccccc1C(=O)Nc1ccc(Nc2ccccc2)cc1 as the compound, how does the Potency read?
Its Potency is “inactive”.

Which Potency does the source give for COc1ccccc1C(C)NC(=O)Cc1ccsc1 (stereo not given) here?
The Potency was “inactive”.

For Cc1nn(-c2ccc(F)cc2)c(Cl)c1/C=C(/CCC(=O)O)c1nc2ccccc2s1, which Potency is on record?
The Potency was “inactive”.

Which Potency does the source give for Cc1ccc(C)c(OCC(=O)Nc2sc3c(c2C#N)CCCC3)c1C here?
The Potency was 9.2 µM (active).

Source: PubChem BioAssay AID686978 (National Center for Advancing Translational Sciences (NCATS), 2013)
